Screening results (PubChem BioAssay)
NS1 function inh – influenza NS1 inhibition | hit rate 0.4% among 270,000 | Potency, µM (doses to about 46.1 µM), without a hit: top-dose activity, positive = more growth; calls by dose curve; further: potency means the concentration at half of the fitted maximal effect; actives are rising curves; nearly all actives have a fitted effect of over 50% in size
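OD600 was taken as the measure of yeast growth restored by compound in an NS1-expressing S. cerevisiae strain. Cells had been washed out of glucose medium and diluted 1:100 into galactose -URA medium, pH 6.0.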
Cycloheximide cs – counter-screen hit for Shiga toxin inhibitors, cycloheximide | cell reporter, cycloheximide protein synthesis inhibition counterscreen | max response, % | hit rate 12% among 300,000 | AID 2314; in the data active means max response mostly above about 13%, no sharp cut-off; inactive means mostly below about 14%; further: read at 38.3 µM for the half of the compounds with a filed dose; 0% is about no effect
Pf growth 96h – inhibits malaria parasite growth, 96 h; AID 504834; P. falciparum luciferase reporter growth, 96 h; Potency, µM (titrated, usually from 28.7 µM), for the others: top-dose activity change, negative = inhibition, actives largely listed as inhibitors; hit rate 6.9% among 320,000; further: potency means the concentration at half of the fitted maximal effect; on the % scale 0 is the no-effect control and ±100 the full control effect
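Compounds incubated with erythrocytes infected by luciferase-expressing P. falciparum (2% hematocrit, 0.05% parasitemia final) for 96 hours, 37 C in 5% CO2. Growth inhibition scored as decreased luciferase luminescence.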
Pf growth 48h – P. falciparum growth inhibition at 48 hours (one generation); hit rate 5.9% among 310,000; AID 504832; Potency, µM (highest dose often 28.7 µM), for inactives: at the highest dose activity change, negative = inhibition, hits mostly inhibitors; P. falciparum luciferase growth in erythrocytes, 48 h; further: potency means the concentration at half of the fitted maximal effect; on the % scale 0 is the no-effect control and ±100 the full control effect
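A one-generation exposure of luciferase-tagged malaria parasites in RPMI 1640/Albumax erythrocyte culture, 37 C and 5% CO2. Inhibition is inferred from decreased luminescence after adding detection reagent.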
Shiga inhibitor – inhibitors of Shiga toxin in Vero cells; Vero cells, Shiga toxin protein synthesis inhibition reporter; inhibition, % at 38.7 µM; hit rate 9.2% among 290,000; AID 2315; in the data active means inhibition mostly above about 28%, no sharp cut-off; inactive means mostly below about 43%; further: 0% is about no effect
Giardia FBPA inh – Giardia lamblia aldolase inhibition. hit rate 0.71% among 290,000. purified Giardia FBPA. AID 2451. Potency, µM (series often up to 59.6 µM), for inactives: at the top dose activity, negative = inhibition, actives largely listed as inhibitors. A8B2U2; further: potency means the concentration at half of the fitted maximal effect; on the % scale 0 is the no-effect control and ±100 the full control effect; nearly all actives have a fitted effect of over 55% in size
Target sequence (A8B2U2 whole entry, looked up): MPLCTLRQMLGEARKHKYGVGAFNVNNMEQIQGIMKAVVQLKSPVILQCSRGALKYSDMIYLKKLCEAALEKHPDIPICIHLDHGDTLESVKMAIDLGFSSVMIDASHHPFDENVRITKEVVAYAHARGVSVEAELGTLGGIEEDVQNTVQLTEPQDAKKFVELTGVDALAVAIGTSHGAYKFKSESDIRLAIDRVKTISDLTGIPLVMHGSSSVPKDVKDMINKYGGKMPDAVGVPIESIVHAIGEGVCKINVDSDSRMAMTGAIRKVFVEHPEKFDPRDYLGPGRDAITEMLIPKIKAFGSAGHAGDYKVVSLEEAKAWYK
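Giardia FBPA (40 nM reagent) was preincubated 10 min at RT with compound (up to 57.5 uM final), then substrate plus GAPDH/TPI/NAD/arsenate coupling system with diaphorase/resazurin was added; resorufin fluorescence (525/598 nm) was read after 20 min.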
An asterisk follows results filed as active; [ ] = another dose, or the depositor's remark. In the library only some 21% were active in any assay of this set; here they are far more common. Unless noted, the call rests on the fitted dose curve; in most records, active means well fitted curve in the direction sought with a large enough effect; inconclusive means small, poorly fitted or top-dose-only effect, or another doubt; inactive means no such curve, though single readings can be large; an effect the other way counts as inactive or inconclusive.

For Cc1cc(C(=O)N/N=C2\CC(=O)c3ccccc32)c(C)n1-c1ccc(F)cc1 the results were NS1 function inh 12%, Cycloheximide cs 23*, Pf growth 96h 2.3µM*, Pf growth 48h 4.7µM*, Shiga inhibitor 41* and Giardia FBPA inh -22%.
COc1cc(CN2CCN(CC3CC3)CC2CCO)cc(OC)c1 (stereo unspecified) was read as NS1 function inh 1%, Cycloheximide cs -1, Pf growth 96h inconclusive, Pf growth 48h -1%, Shiga inhibitor 8 and Giardia FBPA inh 2%.
For O=C(Nc1nc(-c2cc(F)ccc2F)cs1)C1=NN(c2ccccc2)C(=O)CC1 the results were Cycloheximide cs 4, Pf growth 96h inconclusive, Pf growth 48h inconclusive, Shiga inhibitor -20 and Giardia FBPA inh -10%.
`CCOC(=O)c1c(C)n(C)c2ccc(O)c(CN(C)C)c12` gave NS1 function inh -3%, Cycloheximide cs 0, Pf growth 96h 19%, Pf growth 48h -7%, Shiga inhibitor -11 and Giardia FBPA inh -19%.
Screening CC(=O)Oc1ccc2c(C)c(CC(=O)N3CCN(C(=O)C4COc5ccccc5O4)CC3)c(=O)oc2c1C (stereo unspecified) returned NS1 function inh -20%, Cycloheximide cs 10, Pf growth 96h inconclusive, Pf growth 48h 12µM*, Shiga inhibitor -6 and Giardia FBPA inh 2%.
Screening COc1ccc(-c2nc3ccccc3s2)cc1NC(=O)COc1cccc(C)c1 returned Cycloheximide cs 54* and Shiga inhibitor 71*.
Cc1ccc(S(=O)(=O)N2CCC(C(=O)NC3CCCC3)CC2)cc1Cl was read as NS1 function inh -15%, Cycloheximide cs -5, Pf growth 96h 1.3µM*, Pf growth 48h inconclusive, Shiga inhibitor -5 and Giardia FBPA inh 7%.
`Cc1ccc(S(=O)(=O)c2cnc(-c3ccccc3)nc2N2CCN(C)CC2)cc1` gave NS1 function inh -3%, Cycloheximide cs -2, Pf growth 96h 10µM*, Pf growth 48h inconclusive, Shiga inhibitor 7 and Giardia FBPA inh -1%.
Screening CN(C)c1ccc(-c2ccncc2)cc1 returned NS1 function inh -8%, Cycloheximide cs 11, Pf growth 48h 19%, Shiga inhibitor 21 and Giardia FBPA inh 3%.
`CCOC(=O)N/N=C1/C[C@@H](O)[C@@H](O)[C@@H]2[C@@H]3C(=O)N(CC)C(=O)[C@H]3CC[C@@H]12` gave Giardia FBPA inh 7%[12.9 µM].
For Cc1cc(C)c(C)c(C(=O)COC(=O)CNC(=O)CNC(=O)c2ccco2)c1C the results were NS1 function inh -3%, Cycloheximide cs 2, Pf growth 96h -23%, Pf growth 48h 0%, Shiga inhibitor 9 and Giardia FBPA inh 9%.
`CC1C=CCC2C(=O)N(c3cccc(C(=O)Nc4ccc(F)cc4)c3)C(=O)C12` (stereo unspecified) gave NS1 function inh -4%, Cycloheximide cs 9, Pf growth 96h inconclusive, Pf growth 48h 26%, Shiga inhibitor 1 and Giardia FBPA inh -6%.
`COc1ccc(N2CC(C(=O)Nc3nnc(SCc4ccccn4)s3)CC2=O)cc1` (stereo unspecified) gave NS1 function inh 4%, Cycloheximide cs 20*, Pf growth 96h inconclusive, Pf growth 48h -23%, Shiga inhibitor -2 and Giardia FBPA inh -3%.
Screening COc1cccc(CN(C(=O)c2ccccc2Br)C2CCS(=O)(=O)C2)c1 (stereo unspecified) returned NS1 function inh -5%, Cycloheximide cs -7, Pf growth 96h inconclusive, Pf growth 48h -12% and Shiga inhibitor -7.
`Cc1ccc2c(c1)nnn2C1CCN(CC(=O)c2ccc(Cl)cc2)CC1` gave NS1 function inh -17%, Cycloheximide cs 2, Pf growth 96h 1%, Pf growth 48h inconclusive, Shiga inhibitor -6 and Giardia FBPA inh -5%.
Screening CCCCCCC(c1c(C)n(C)n(-c2ccccc2)c1=O)c1c(C)n(C)n(-c2ccccc2)c1=O returned NS1 function inh -4%, Cycloheximide cs -3, Pf growth 96h 7%, Pf growth 48h 13µM*, Shiga inhibitor -7 and Giardia FBPA inh 3%.
Screening CCc1ccc(N2C(=O)NC(=O)/C(=C/c3cccn3CCOc3ccc(C)cc3)C2=O)cc1 returned NS1 function inh 7%, Cycloheximide cs 13*, Pf growth 96h 48%, Pf growth 48h 29%, Shiga inhibitor -3 and Giardia FBPA inh 3%.
Screening O=C(N/N=C/c1cc(Br)cs1)c1ccc2c(c1)OCCO2 returned NS1 function inh -3%, Cycloheximide cs 37*, Pf growth 96h 66%, Pf growth 48h 0%, Shiga inhibitor 68* and Giardia FBPA inh -22%.
`CN(C)S(=O)(=O)c1cccc(C(=O)N2CCc3ccccc32)c1` gave NS1 function inh 1%, Cycloheximide cs 1, Pf growth 48h 3%, Shiga inhibitor -14 and Giardia FBPA inh 0%.
Screening O=C(CCl)Nc1ccc(N=Nc2ccccc2)cc1 returned NS1 function inh -67%, Cycloheximide cs 128*, Pf growth 96h inconclusive, Pf growth 48h 4.7µM*, Shiga inhibitor 106* and Giardia FBPA inh -12%.
`CC(C)CN(C(=O)COC(=O)c1c(Cl)ccc(Cl)c1Cl)C1CCS(=O)(=O)C1` (stereo unspecified) gave Cycloheximide cs -3, Pf growth 96h 12µM*, Pf growth 48h inconclusive, Shiga inhibitor -5 and Giardia FBPA inh 0%.
Screening CNS(=O)(=O)c1cccc(C(=O)NCC(C)(C)N2CCCCC2)c1 returned NS1 function inh 5%, Cycloheximide cs -3, Pf growth 96h 28%, Pf growth 48h 17%, Shiga inhibitor -21 and Giardia FBPA inh 5%.
`Cc1csc2nc(CNC(=O)C3CCCCC3)cn12` gave NS1 function inh 1%, Cycloheximide cs 13*, Pf growth 96h 5%, Pf growth 48h 9%, Shiga inhibitor 10 and Giardia FBPA inh 2%.
CC(C)(/C=N/O)N(O)C=C1C=CC(=O)C=C1 was read as NS1 function inh 0%, Cycloheximide cs 1, Pf growth 96h 0%, Pf growth 48h -1%, Shiga inhibitor -6 and Giardia FBPA inh -21%.
`C=CCOc1ccc(/C=C(\C#N)C(=O)Nc2ccccn2)cc1` gave NS1 function inh 0%, Cycloheximide cs 18, Pf growth 96h 31%, Pf growth 48h 32%, Shiga inhibitor -5 and Giardia FBPA inh -10%.
For Cc1sc(NC(=O)c2ccc(=O)n(C)n2)nc1-c1ccccc1 the results were Cycloheximide cs 32*, Pf growth 96h 118%, Pf growth 48h 52%, Shiga inhibitor 42 and Giardia FBPA inh -5%.
Screening CC(C)OC(=O)CC(=O)CSc1nc2c(cc1C#N)CCCCC2 returned NS1 function inh -13%, Cycloheximide cs 52*, Pf growth 96h 80%, Pf growth 48h 49%, Shiga inhibitor 72* and Giardia FBPA inh -2%.
For CC(NC(=O)/C=C/c1ccco1)c1nc2ccccc2n1Cc1c(Cl)cccc1Cl (stereo unspecified) the results were NS1 function inh 7%, Cycloheximide cs 22*, Pf growth 96h inconclusive, Pf growth 48h inconclusive, Shiga inhibitor 44* and Giardia FBPA inh 2%.
Screening CCn1c2ccccc2c2cc(NC(C)=O)ccc21 returned NS1 function inh -73%, Cycloheximide cs -2, Pf growth 96h -8%, Shiga inhibitor -13 and Giardia FBPA inh -14%.
